Cycloheximide cs = Cycloheximide Counterscreen for Small Molecule Inhibitors of Shiga Toxin. cell reporter, cycloheximide protein synthesis inhibition counterscreen. max response, %. 12% of 300,000 active; in the data active = max response mostly above about 13%, no sharp cut-off; inactive = mostly below about 14%; also: read at 38.3 µM for the half of the compounds with a filed dose; 0% is about no effect
Pf growth 96h = Primary qHTS for delayed death inhibitors of the malarial parasite plastid, 96 hour incubation. P. falciparum luciferase reporter growth, 96 h. Potency, µM (doses to about 28.7 µM), inactives show top-dose activity change, negative = inhibition, actives largely listed as inhibitors. 6.9% of 320,000 active; active = well fitted inhibition curve with a large enough effect; inconclusive = small, poorly fitted or top-dose-only effect, or another doubt; inactive = no such curve, though single readings can be large or run the other way; also: potency is read from the fitted curve at half-maximal effect; % is scaled to controls: 0 for no effect and ±100 for the full control effect
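Compounds incubated with erythrocytes infected by luciferase-expressing P. falciparum (2% hematocrit, 0.05% parasitemia final) for 96 hours, 37 C in 5% CO2. Growth inhibition scored as decreased luciferase luminescence.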
NS1 function inh = qHTS Assay for Inhibitors of Influenza NS1 Protein Function. Potency, µM (highest dose often 46.1 µM), inactives show at the highest dose activity, positive = more growth. 0.4% of 270,000 active; also: potency is read from the fitted curve at half-maximal effect; actives are rising curves; nearly all actives have a fitted effect of over 50% in size
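Recovery from NS1-induced slow growth read by OD600 in budding yeast switched to galactose assay medium (pH 6.0, -URA) at 1:100 dilution. Compound 23 nl per well; the matching strain lacking NS1 serves as control.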
SARS PLpro yeast = qHTS of Yeast-based Assay for SARS-CoV PLP; S. cerevisiae expressing SARS-CoV PLpro, growth rescue; Potency, µM (doses to about 32.9 µM), for the others: at the top dose activity, positive = growth rescue, most hits filed as activators; 0.19% of 330,000 active; also: potency is read from the fitted curve at half-maximal effect; 0% is about no effect; nearly all actives have a fitted effect of over 55% in size
Shiga toxin inh = A qHTS for Small Molecule Inhibitors of Shiga Toxin; Vero cells, Shiga toxin protein synthesis inhibition reporter; inhibition, % at 38.7 µM; 9.2% of 290,000 active; in the data active = inhibition mostly above about 28%, no sharp cut-off; inactive = mostly below about 43%; also: 0% is about no effect
Pf growth 48h = Primary qHTS for delayed death inhibitors of the malarial parasite plastid, 48 hour incubation; 5.9% of 310,000 active; Potency, µM (series often up to 28.7 µM), for the others: at the highest dose activity change, negative = inhibition, actives largely listed as inhibitors; P. falciparum luciferase growth in erythrocytes, 48 h; AID 504832, 2011; active = well fitted inhibition curve with a large enough effect; inconclusive = small, poorly fitted or top-dose-only effect, or another doubt; inactive = no such curve, though single readings can be large or run the other way; also: potency is read from the fitted curve at half-maximal effect; % is scaled to controls: 0 for no effect and ±100 for the full control effect
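Compounds are pin-transferred into medium, infected erythrocytes (2% hematocrit, 0.1% parasitemia final) are added, and plates sit one parasite generation at 37 C in 5% CO2. Detection reagent is then added and luminescence measured.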
* hit, by the source's call; i = inactive; ? = inconclusive; nt = not tested or not shown; + = active, no number; [ ] = remark or other dose. Compounds with a hit are over-represented: about 21% of the library has one in this group of screens. Unless noted, calls follow the shape of the full dose curve.

SMILES	Cycloheximide cs	Pf growth 96h	NS1 function inh	SARS PLpro yeast	Shiga toxin inh	Pf growth 48h
COc1ccc(N2CCN(C(=O)Nc3cccc(C(F)(F)F)c3)CC2)cc1	-2	nt	23%	-19%	-9	10%
CC1=CN2C(=N)/C(=C/c3cn(CCCOc4ccccc4C)c4ccccc34)C(=O)N=C2S1	67*	74%	10%	1%	24*	199%
N#Cc1c(Cl)cccc1Oc1ccc(S(=O)(=O)Nc2ccccc2)cc1	-2	?	9%	-1%	19	8%
COc1ccc(NC(=O)C(OC(=O)c2cnccn2)c2ccccc2)cc1Cl (configuration not stated)	17*	-25%	11%	1%	53	2%
Cc1ccc(C)c(NC(=S)NNC(=O)c2sccc2C)c1	29*	7%[5.75 µM]	-4%	1%	121*	14%
COc1ccc(S(=O)(=O)N2CCN(CC(=O)Nc3cc(C(F)(F)F)ccc3Cl)CC2)cc1	-3	17%	3%	-6%	-9	4.7µM*
O=C1NC(=S)S/C1=C1\Sc2ccccc2N1CCCS(=O)(=O)O	-2	7.4µM*	-2%	13%	-3	7%
C/C(=N\NC(=O)c1ccncc1)c1ccc(N2CCOCC2)cc1	nt	-13%	nt	2%	nt	-3%
O=C(Nc1ccc(F)cc1)Nc1ccc2c(c1)OCO2	-2	-28%	3%	-2%	12	?
Nc1nc(Br)c2c(F)cccc2c1-c1ccc(Cl)cc1	-2	13µM*	0%	10%	-8	?
COc1ccc(CNc2nccs2)cc1OC	-2	12µM*	-3%	3%	45	41%
c1ccc2c(c1)Oc1cccc3cccc-2c13	12*	-3%	-4%	0%	25*	34%
COc1ccc2oc(C(=O)OCC(=O)N3C(C)CCCC3C)c(C)c2c1 (configuration not stated)	37*	-21%	-8%	-1%	63*	-18%
CCOc1ccccc1/C=N/NC(=O)c1cccc(Cl)c1	2	18%	-9%	9%	57*	35%
COc1ccc(NC(=S)N(CCc2nc3cc(C)c(C)cc3[nH]2)Cc2cccnc2)cc1	2	?	-33%	-7%	-3	?
COc1cc(C(=S)N2CCCCC2)ccc1OCC(=O)Nc1ccc(F)cc1	9	-14%	-54%	5%	18	0%
O=C1CS/C(=N\N=C\c2ccco2)N1c1ccccc1	15*	5%	10%	-1%	45	28%
COc1cccc(CC2(CO)CCN(Cc3cccn3-c3cccnc3)CC2)c1	-2	?	2%	-2%	-40	-10%
COc1cc(-c2nc(C(=O)NC3CCCCC3)cc3c2[nH]c2ccccc23)cc(OC)c1OC	-1	?	?	-6%	-4	6.6µM*
NC(=O)C1(N2CCCCC2)CCN(C(=S)Nc2ccc(S(N)(=O)=O)cc2)CC1	-2	-30%	2%	1%	-2	-26%
CC(Sc1nnc(-c2ccccc2)c(-c2ccccc2)n1)C(=O)N1CCc2ccccc21 (configuration not stated)	-1	7.4µM*	19%	14%	2	-27%
CC(OC(=O)c1ccco1)C(=O)NC1CCCCC1 (configuration not stated)	-3	?	-8%	-4%	-20	8%
O=C(Nc1cccnc1)c1cc(F)c(F)cc1Cl	-6	19%	nt	3%	-5	24%
CC(C)(C)C1(C)OC(=O)C(=Cc2ccc(OCC(=O)Nc3ccccc3)cc2)C(=O)O1 (configuration not stated)	18*	1%	-14%	10%	59*	-4%
CCCN1CCC(=O)N([C@H](COc2ccccc2)CC(C)C)CC1	1	-2%	-2%	-4%	11	9%
SMILES	Cycloheximide cs	Pf growth 96h	NS1 function inh	SARS PLpro yeast	Shiga toxin inh	Pf growth 48h
CCOC(=O)c1ccc(NC(=O)C2CCCO2)cc1 (configuration not stated)	32*	-2%	-13%	-12%	55*	62%
COc1cccc(NC(=O)CN(C)C(=O)CC(C)c2ccccc2)c1 (configuration not stated)	7	?	8%	-1%	-25	-2%
O=C(c1ccccc1)N1CCN(c2ccc([N+](=O)[O-])c(NCc3cccnc3)c2)CC1	-7	?	-6%	0%	-9	9.3µM*
CCCCCC(=O)Nc1cc(S(=O)(=O)N2CCOCC2)ccc1N1CCCCC1	nt	?	nt	-7%	nt	?
COc1ccccc1N(CN1C(=O)c2ccccc2C1=O)C(=O)c1cccc(C)c1	-9	-30%	5%	-13%	-8	2%
Cc1ccc(C(=O)COc2ccccc2N2C(=O)c3ccccc3C2=O)cc1	9	3.3µM*	4%	-26%	-6	38%
COC(=O)C(NC(=O)c1ccccc1)(Nc1cc(C)cc(C)n1)C(F)(F)F (configuration not stated)	-3	30%	2%	-6%	-1	11%
COc1ccc(C2=NOC(Cn3nc(-c4ccccc4)cc3C(=O)NCc3cccs3)C2)cc1 (configuration not stated)	nt	nt	nt	-2%	nt	nt
CCc1c(C)nc(SCC(=O)N2CC(C)OC(C)C2)[nH]c1=O (configuration not stated)	nt	7%	nt	-5%	nt	33%
CCOc1ccc(N2C(=O)CC(NNc3nc4ccccc4s3)C2=O)cc1 (configuration not stated)	0	14%	5%	-1%	8	6%
O=C(CN(Cc1cccs1)C(=O)CSc1nnc(COc2ccccc2)o1)NC1CCCCC1	0	8%	6%	-3%	1	13µM*
Cc1cc(C)nc(NN2C(=O)C=CC2=O)n1	5	3%	4%	0%	18	nt
Cc1ccccc1/C=N/Nc1ccc(Cl)nn1	11	3%	nt	-7%	30	6%
Cc1ccccc1OCC(=O)OCC(=O)c1ccc[nH]1	nt	9%	nt	0%	nt	-1%
Cn1c(=O)[nH]c(=O)c2c1nc(N1CCN(Cc3ccccc3)CC1)n2CCCc1ccccc1	1	nt	-18%	0%	1	5.2µM*
CN(Cc1ccccc1)C(=O)COc1ccccc1Cl	5	-5%	-3%	-1%	-5	8%
CCCCS(=O)CC(CS(=O)CCCC)OC(=O)c1ccccc1 (configuration not stated)	-2	6.6µM*	-3%	2%	-22	3%
COc1ccc(C)cc1NC(=O)CCN1CCN(c2ccccc2F)CC1	-2	?	-12%	1%	-9	?
Cc1cc(N2CCN(c3ccc([N+](=O)[O-])c4cccnc34)CC2)c2ccccc2n1	-3	7.4µM*	13%	5%	-5	-18%
CCC(=O)Oc1cccc(C(=O)Nc2cccc(NC(=O)c3ccco3)c2)c1	4	-27%	-2%	-5%	14	0%
Cc1ccc2c(c1)N(C(=O)CCC(=O)NC1CCC(C)CC1)CCO2 (configuration not stated)	5	58%	-15%	-10%	7	0%
CCCOc1ccc(S(=O)(=O)NNC(=O)c2cc3ccccc3o2)cc1	14*	35%	-20%	-10%	12	8%
CC(=O)CC(c1ccccc1)S(=O)(=O)c1ccc(C)cc1 (configuration not stated)	-1	52%	11%	1%	-8	?
CCOc1ccc(NC(=O)C(c2ccccn2)N(C(=O)CCl)c2ccc(F)cc2)cc1 (configuration not stated)	32*	347%	16%	8%	+	?

Source: PubChem (National Center for Advancing Translational Sciences (NCATS))
